This passage reports inhibition results from ChEMBL document CHEMBL1961873, “Compounds: GSK PKIS; Assays: Nanosyn kinase panel” (2012).

As usually defined, the inhibition is the drop in the measured response relative to a control, in per cent.

Assay [1] has as its target MAP/microtubule affinity-regulating kinase 3 (Homo sapiens) (UniProt P27448). The note with it: at 1 µM.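 Also: reported values are averaged percent inhibition of MARK3.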
Assay [2] deals with T1, MAP/microtubule affinity-regulating kinase 4 (Homo sapiens) (UniProt Q96L34).
T1 sequence (whole entry): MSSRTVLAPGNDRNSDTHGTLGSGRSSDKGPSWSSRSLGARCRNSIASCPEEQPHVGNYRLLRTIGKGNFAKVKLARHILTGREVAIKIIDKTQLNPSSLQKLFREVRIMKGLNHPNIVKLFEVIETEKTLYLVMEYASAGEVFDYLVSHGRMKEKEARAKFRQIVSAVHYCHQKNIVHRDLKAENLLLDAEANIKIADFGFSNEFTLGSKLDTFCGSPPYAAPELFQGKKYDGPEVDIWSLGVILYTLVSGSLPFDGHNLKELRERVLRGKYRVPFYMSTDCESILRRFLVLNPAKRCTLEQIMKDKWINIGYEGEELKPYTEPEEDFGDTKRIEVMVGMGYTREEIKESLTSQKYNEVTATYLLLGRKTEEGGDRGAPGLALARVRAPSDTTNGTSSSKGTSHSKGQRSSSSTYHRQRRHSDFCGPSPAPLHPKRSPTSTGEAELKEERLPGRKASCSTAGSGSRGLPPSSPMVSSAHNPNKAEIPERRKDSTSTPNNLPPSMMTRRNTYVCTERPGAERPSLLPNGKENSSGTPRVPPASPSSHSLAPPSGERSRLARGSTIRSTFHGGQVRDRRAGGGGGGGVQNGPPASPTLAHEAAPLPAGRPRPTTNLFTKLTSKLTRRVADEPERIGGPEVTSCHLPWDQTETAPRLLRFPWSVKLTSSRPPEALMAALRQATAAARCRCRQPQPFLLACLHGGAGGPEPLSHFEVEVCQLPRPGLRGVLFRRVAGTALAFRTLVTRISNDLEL
Conditions: at 0.1 µM.

Assay [3] deals with T1, MAP/microtubule affinity-regulating kinase 4 (Homo sapiens). Conditions: at 1 µM.
Assay [4] deals with Maternal embryonic leucine zipper kinase (Homo sapiens) (UniProt Q14680). The note with it: at 0.1 µM.
Assay [5] has the same target. Conditions: at 1 µM.
Assay [6] addresses MAP kinase-interacting serine/threonine-protein kinase 1 (Homo sapiens) (UniProt Q9BUB5). The note with it: at 0.1 µM.
Assay [7] has the same target. The note with it: at 1 µM.
In assay [8] the target is MAP kinase-interacting serine/threonine-protein kinase 2 (Homo sapiens) (UniProt Q9HBH9). Conditions: at 0.1 µM.
Assay [9] has the same target. The note with it: at 1 µM.
Assay [10] deals with Serine/threonine-protein kinase MARK2 (Homo sapiens) (UniProt Q7KZI7). Conditions: at 0.1 µM.
Serine/threonine-protein kinase MARK2 (Homo sapiens), sequence (Q7KZI7 whole entry): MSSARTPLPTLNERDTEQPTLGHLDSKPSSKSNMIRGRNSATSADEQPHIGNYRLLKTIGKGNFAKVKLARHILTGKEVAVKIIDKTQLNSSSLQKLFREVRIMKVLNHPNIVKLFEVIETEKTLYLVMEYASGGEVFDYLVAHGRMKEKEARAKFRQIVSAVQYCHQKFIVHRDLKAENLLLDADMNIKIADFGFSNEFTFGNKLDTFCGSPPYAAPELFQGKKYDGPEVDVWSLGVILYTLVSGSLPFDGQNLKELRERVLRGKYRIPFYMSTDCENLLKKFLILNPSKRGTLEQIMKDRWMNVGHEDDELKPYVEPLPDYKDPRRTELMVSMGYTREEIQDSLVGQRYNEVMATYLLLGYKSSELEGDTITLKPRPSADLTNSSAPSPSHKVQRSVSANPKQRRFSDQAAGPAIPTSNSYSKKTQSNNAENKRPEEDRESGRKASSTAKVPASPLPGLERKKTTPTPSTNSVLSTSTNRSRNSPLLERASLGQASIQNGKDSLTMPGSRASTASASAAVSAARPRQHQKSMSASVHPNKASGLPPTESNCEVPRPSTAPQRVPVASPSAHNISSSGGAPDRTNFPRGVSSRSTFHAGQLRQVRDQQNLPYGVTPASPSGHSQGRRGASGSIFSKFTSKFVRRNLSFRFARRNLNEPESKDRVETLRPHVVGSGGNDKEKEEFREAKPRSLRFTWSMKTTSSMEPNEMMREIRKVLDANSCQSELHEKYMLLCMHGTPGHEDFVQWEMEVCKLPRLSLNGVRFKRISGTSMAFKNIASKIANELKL

Maternal embryonic leucine zipper kinase (Homo sapiens), sequence (Q14680 whole entry, looked up): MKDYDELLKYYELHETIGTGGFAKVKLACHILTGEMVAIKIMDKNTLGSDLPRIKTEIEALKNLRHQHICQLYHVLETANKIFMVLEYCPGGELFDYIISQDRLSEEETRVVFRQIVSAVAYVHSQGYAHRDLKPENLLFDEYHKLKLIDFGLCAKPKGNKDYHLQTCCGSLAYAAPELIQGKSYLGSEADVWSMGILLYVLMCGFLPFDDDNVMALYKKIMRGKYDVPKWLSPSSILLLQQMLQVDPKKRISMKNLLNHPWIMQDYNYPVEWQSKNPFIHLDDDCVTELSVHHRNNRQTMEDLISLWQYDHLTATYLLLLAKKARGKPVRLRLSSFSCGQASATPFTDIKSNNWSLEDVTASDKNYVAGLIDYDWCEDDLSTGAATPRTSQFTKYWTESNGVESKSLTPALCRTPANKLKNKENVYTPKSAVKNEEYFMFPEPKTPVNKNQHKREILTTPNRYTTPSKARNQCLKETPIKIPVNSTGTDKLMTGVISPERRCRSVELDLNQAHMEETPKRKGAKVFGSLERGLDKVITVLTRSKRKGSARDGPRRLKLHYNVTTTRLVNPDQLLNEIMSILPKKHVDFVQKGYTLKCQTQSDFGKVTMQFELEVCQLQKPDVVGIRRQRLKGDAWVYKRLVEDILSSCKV
MAP kinase-interacting serine/threonine-protein kinase 1 (Homo sapiens), sequence (Q9BUB5 whole entry, looked up): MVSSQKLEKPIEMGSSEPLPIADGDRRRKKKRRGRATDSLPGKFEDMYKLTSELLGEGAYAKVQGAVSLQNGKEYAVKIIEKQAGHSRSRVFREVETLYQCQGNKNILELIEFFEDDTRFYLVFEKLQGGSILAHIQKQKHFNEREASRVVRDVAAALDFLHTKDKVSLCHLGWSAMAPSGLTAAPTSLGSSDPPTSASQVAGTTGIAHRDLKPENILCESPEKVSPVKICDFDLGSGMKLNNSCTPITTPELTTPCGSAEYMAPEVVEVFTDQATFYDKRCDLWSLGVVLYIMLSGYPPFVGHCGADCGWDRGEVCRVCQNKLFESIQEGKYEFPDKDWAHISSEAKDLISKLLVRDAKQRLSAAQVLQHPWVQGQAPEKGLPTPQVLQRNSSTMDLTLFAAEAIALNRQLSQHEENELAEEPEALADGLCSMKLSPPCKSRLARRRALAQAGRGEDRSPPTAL
MAP kinase-interacting serine/threonine-protein kinase 2 (Homo sapiens), sequence (Q9HBH9 whole entry, looked up): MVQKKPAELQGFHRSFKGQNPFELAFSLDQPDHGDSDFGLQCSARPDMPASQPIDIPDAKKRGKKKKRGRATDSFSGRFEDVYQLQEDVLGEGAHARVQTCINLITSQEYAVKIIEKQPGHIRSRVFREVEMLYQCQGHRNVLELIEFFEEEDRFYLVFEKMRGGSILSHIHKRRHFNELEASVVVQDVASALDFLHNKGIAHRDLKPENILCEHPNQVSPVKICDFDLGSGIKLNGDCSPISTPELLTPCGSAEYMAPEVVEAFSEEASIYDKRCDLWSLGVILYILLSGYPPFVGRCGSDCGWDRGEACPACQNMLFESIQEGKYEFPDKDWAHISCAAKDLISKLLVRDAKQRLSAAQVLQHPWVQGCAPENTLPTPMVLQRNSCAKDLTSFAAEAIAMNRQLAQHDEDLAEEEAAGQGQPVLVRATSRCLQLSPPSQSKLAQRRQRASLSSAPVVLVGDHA
MAP/microtubule affinity-regulating kinase 3 (Homo sapiens), sequence (P27448 whole entry, looked up): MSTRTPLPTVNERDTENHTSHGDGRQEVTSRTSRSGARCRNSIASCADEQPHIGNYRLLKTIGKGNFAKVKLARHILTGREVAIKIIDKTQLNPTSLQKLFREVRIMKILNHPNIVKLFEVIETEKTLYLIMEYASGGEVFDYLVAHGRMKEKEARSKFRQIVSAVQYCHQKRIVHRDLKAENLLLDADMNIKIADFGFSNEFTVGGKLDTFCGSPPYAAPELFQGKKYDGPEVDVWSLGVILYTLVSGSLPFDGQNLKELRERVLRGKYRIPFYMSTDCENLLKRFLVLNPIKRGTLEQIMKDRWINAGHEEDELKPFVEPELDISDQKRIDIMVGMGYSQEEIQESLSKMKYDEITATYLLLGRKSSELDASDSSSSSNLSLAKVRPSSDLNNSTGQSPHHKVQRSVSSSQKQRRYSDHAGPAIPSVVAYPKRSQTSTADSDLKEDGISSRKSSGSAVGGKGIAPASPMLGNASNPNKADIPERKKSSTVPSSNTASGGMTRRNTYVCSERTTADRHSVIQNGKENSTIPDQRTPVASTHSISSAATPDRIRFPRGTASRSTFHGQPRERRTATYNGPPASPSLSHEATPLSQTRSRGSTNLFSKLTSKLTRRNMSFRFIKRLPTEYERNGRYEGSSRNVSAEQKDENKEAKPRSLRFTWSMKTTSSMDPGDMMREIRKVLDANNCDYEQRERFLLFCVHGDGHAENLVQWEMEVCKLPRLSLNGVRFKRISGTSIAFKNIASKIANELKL

`[O-][S+]1CCN(Cc2ccc(-c3ccc4ncnc(Nc5ccc(OCc6ccccc6)c(F)c5)c4c3)o2)CC1`: the inhibition turned out to be 1.39% in assay [1]; 0.67% in assay [2]; 1.47% in assay [3]; 2.88% in [4]; 1.82% in [5]; 2.24% in assay [6]. The inhibition was 4.41% in assay [7], 1.32% in [8], 9.37% in assay [9] and -1.34% in [10].
With `COc1cc2ncn(-c3cc(O[C@H](C)c4ccccc4Cl)c(C(N)=O)s3)c2cc1OC`, the inhibition in assay [1] is 37.2%; in assay [2] it was 4.58%; in assay [3], 32%; in assay [4] it was 4.94%; in assay [5], 23.7%; in [6], 3.54%. The inhibition turned out to be 11.9% in [7], 3.53% in assay [8], 11.8% in [9] and 2.26% in assay [10].
As for `COC(=O)Nc1nc2cc(Oc3cccc(NC(=O)Nc4cc(C(F)(F)F)ccc4F)c3)ccc2[nH]1`, the inhibition was 1.94% in assay [1]; 1.07% in [2]; 2.15% in [3]; -0.49% in [4]; 1.36% in assay [5]; 1.02% in assay [6]. The inhibition in assay [7] was 1.01%; in assay [8], 3.02%; in assay [9] it was -0.05%; in assay [10] it was 0.89%.
In the case of `COc1ccc(COc2ccc(Cc3cnc(N)nc3N)cc2OC)cc1`, the inhibition in [1] was 2.06%; in assay [2] it was 2.83%; in assay [3] it was 1.47%; in [4], 0.82%; in assay [5], -1.43%; in assay [6] it was 10.8%. Also, the inhibition in assay [7] was 0.82%; in assay [8], 3.14%; in assay [9], 0.25%; in assay [10], 1.26%.
Consider `CS(=O)(=O)CCN(CC#N)Cc1ccc(-c2ccc3ncnc(Nc4ccc(OCc5cccc(F)c5)c(Cl)c4)c3c2)o1`, for which the inhibition in assay [1] was -0.24%; in assay [2], 0.8%; in [3], -0.12%; in assay [4], 3.85%; in [5] it was 8.4%; in assay [6], 1.32%. Besides, the inhibition is 5.64% in assay [7], 2.33% in assay [8], 11.5% in [9] and -0.92% in assay [10].
Regarding `CC1=C(C(=O)Nc2ccc3[nH]ncc3c2)C(c2ccc(Cl)c(Cl)c2)CC(=O)N1` (stereo not given), the inhibition is 9.26% in assay [1]; -0.78% in assay [2]; 3.04% in [3]; -0.28% in [4]; 5.33% in [5]; 2.25% in [6]. Moreover, the inhibition in [7] was 5.99%; in assay [8] it was 0.25%; in assay [9] it was 1.48%; in [10], -0.78%.
As to `CCCN1CCC=C(c2ccc(Nc3nc(Nc4ccccc4C(N)=O)c4cc[nH]c4n3)c(C)c2)C1`, the inhibition in assay [1] was determined as 20.8%; in [2] it was 3.18%; in assay [3] it was 13.7%; in assay [4], 10%; in assay [5], 44.7%; in [6] it was 2.32%. Moreover, the inhibition in [7] came to 3.91%; in assay [8] it was 1.78%; in assay [9], 7.47%; in assay [10], 1.68%.
Take `CCn1c(-c2nonc2N)nc2ccncc21`: the inhibition in [1] was 1.4%; in [2] it was 1.33%; in assay [3], 2.78%; in [4] it was -0.81%; in [5], 2.39%; in assay [6], 1.17%. For the same compound, the inhibition in assay [7] is 3.2%; in assay [8], 0.41%; in assay [9], 3.51%; in assay [10] it was -1.74%.
As to `NS(=O)(=O)c1ccc(N/N=C2\C(=O)Nc3ccc(C(=O)NCCc4c[nH]cn4)cc32)cc1`, the inhibition in assay [1] was found to be 49.1%; in assay [2], 11.8%; in assay [3], 56.3%; in assay [4], 82%; in assay [5], 98%; in [6], 2.81%. The inhibition in assay [7] is 4.11%; in assay [8], 1.48%; in assay [9] it was 4.85%; in assay [10], 7.88%.
Consider `CC(=O)Nc1cccc(C#Cc2cncnc2Nc2ccc(OCc3cccc(F)c3)c(Cl)c2)n1`, for which the inhibition in [1] is 3.05%; in assay [2], 0.52%; in assay [3] it was 0.84%; in assay [4], -2.29%; in [5], -2.61%; in assay [6] it was 0.9%. In addition, the inhibition in [7] came to 18.7%; in [8], 3.48%; in [9] it was 14.3%; in [10], 1.78%.
In the case of `NC(=O)c1cccc(Nc2nccc(Nc3cccc4[nH]ncc34)n2)c1`, the inhibition in [1] was 11.9%; in [2] it was 1.34%; in assay [3] it was 11.8%; in [4], -1.78%; in assay [5], 8.97%; in [6], 0.69%. Moreover, the inhibition stood at 25.3% in [7], 0.64% in [8], 23.7% in assay [9] and 0.92% in assay [10].
As to `CCn1c(-c2nonc2N)nc2cnc(Oc3cccc(NC(=O)c4ccc(OCCN5CCOCC5)cc4)c3)cc21`, the inhibition in assay [1] turned out to be 8.24%; in assay [2], 1.29%; in [3], 4.43%; in assay [4], 10.4%; in assay [5], 50.5%; in [6] it was 3.45%. Further, the inhibition in assay [7] was 13.3%; in assay [8], 3.73%; in assay [9] it was 21%; in assay [10] it was 1.17%.
Regarding `Cc1nn(C)c2cc(N(C)c3ccnc(Nc4cccc(S(N)(=O)=O)c4)n3)ccc12`, the inhibition in assay [1] is -2.37%; in assay [2], 1.36%; in assay [3], 0.82%; in assay [4], 4.84%; in assay [5], 5%; in [6] it was 1.93%. In addition, the inhibition was 6.83% in assay [7], 2.38% in [8], 7.27% in assay [9] and -0.09% in assay [10].
As for `CC1=C(C(=O)Nc2ccc3[nH]ncc3c2)C(c2ccc3ccccc3c2)CC(=O)N1` (stereo not given), the inhibition in assay [1] was 4.13%; in assay [2], 0.19%; in assay [3], 1.73%; in assay [4], 3.7%; in [5], 6.22%; in [6] it was 3.03%. Further, the inhibition in assay [7] was 5.77%; in assay [8], 1.21%; in assay [9] it was 3.81%; in [10] it was -0.71%.
`COc1cc2ncn(-c3cc(O[C@@H](C)c4ccccc4Cl)c(C(N)=O)s3)c2cc1OC`: the inhibition amounted to 8.06% in [1]; 2.88% in assay [2]; 7.69% in assay [3]; 4.41% in [4]; 9.71% in assay [5]; 1.25% in assay [6]. Besides, the inhibition in assay [7] is 2.74%; in assay [8], -0.9%; in assay [9], 7.84%; in assay [10], 1.49%.
For `Fc1cccc(COc2ccc(Nc3ncnc4sc(-c5cccs5)cc34)cc2Cl)c1`, the inhibition in assay [1] came to 3.4%; in assay [2] it was 0.59%; in [3] it was 1.48%; in assay [4], 2.25%; in assay [5] it was 3.16%; in assay [6], 2.11%. The inhibition in [7] is 5.61%; in assay [8], 1.36%; in [9], 5.08%; in [10] it was 1.15%.
In the case of `CS(=O)(=O)CCNCc1ccc(-c2ccc3ncnc(Nc4ccc(OCc5ccccc5)c(Cl)c4)c3c2)o1`, the inhibition in assay [1] came out at 1.81%; in assay [2], 0.94%; in assay [3] it was 1.91%; in [4], 2.31%; in assay [5] it was 3.16%; in [6] it was 2.34%. Also, the inhibition in assay [7] was determined as 6.26%; in [8], 1.96%; in assay [9], 9.71%; in [10], 0.91%.
